Cruzain inh noDet: blocks cruzain activity in detergent-free assay. P25779. purified cruzain, Z-FR-AMC fluorescence, no detergent. Potency, µM, inactives show max response, negative = inhibition, usual class: inhibitors. actives 2.3% (n = 200,000);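 also: plate controls were enzyme without inhibitor for no effect and buffer without enzyme for full effect; nearly all actives have a fitted effect of over 40% in size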
Target sequence (P25779 123-467 limits assumed): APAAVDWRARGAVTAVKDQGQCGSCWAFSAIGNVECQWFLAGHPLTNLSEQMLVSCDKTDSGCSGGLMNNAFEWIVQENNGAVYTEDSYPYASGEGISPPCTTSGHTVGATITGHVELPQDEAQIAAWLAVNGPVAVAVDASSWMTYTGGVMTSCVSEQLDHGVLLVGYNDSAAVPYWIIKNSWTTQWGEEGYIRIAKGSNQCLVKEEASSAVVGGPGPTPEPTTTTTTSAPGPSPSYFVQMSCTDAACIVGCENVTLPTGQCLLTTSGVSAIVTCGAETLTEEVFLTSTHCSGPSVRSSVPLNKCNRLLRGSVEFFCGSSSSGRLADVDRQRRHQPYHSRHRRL
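Purified cruzain at 1.5 nM, pre-incubated 15 min with compound at room temperature in 100 mM sodium acetate pH 5.5, 5 mM DTT, 0.00005% Triton X-100. Reaction started with 2 uM Z-FR-AMC; AMC fluorescence increase over 60 s gives rate.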
Cruzain Triton: inhibitors of Trypanosoma cruzi cruzain with detergent. P25779. purified cruzain, Z-FR-AMC fluorescence, 0.01% Triton. Potency, µM, inactives show max response, negative = inhibition, hits mostly inhibitors. actives 0.43% (n = 200,000). AID 1478;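 also: plate controls were neutral wells for no effect and buffer without enzyme for full effect; nearly all actives have a fitted effect of over 40% in size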
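15 min RT preincubation of 1.5 nM cruzain with compound, then 2 uM Z-FR-AMC added; kinetic AMC fluorescence, 60 s delta. Triton X-100 0.01%, pH 5.5.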
NS1 function inh: inhibitors of influenza NS1 protein function; AID 2326; actives 0.4% (n = 270,000); Potency, µM (series often up to 46.1 µM), without a hit: at the highest dose activity, positive = more growth; calls by dose curve; also: actives are rising curves; nearly all actives have a fitted effect of over 50% in size
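Recovery from NS1-induced slow growth read by OD600 in budding yeast switched to galactose assay medium (pH 6.0, -URA) at 1:100 dilution. Compound 23 nl per well; the matching strain lacking NS1 serves as control.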
* hit, by the source's call; u = inconclusive; x = not tested or not shown. Shown is part of a subset that was picked to be rich in hits. Unless noted, calls follow the shape of the dose curve; as a rule, active = well fitted curve in the direction sought with a large enough effect; inconclusive = small, poorly fitted or top-dose-only effect, or another doubt; inactive = no such curve, though single readings can be large; an effect the other way counts as inactive or inconclusive. Potency is read from the fitted curve at half-maximal effect.

SMILES	Cruzain inh noDet	Cruzain Triton	NS1 function inh
C[Si](C)(C)Cl	7.0%	3.6%	x
Cc1oc2c(cc(NS(=O)(=O)c3cccs3)c3ccccc32)c1C(=O)OC(C)C	31.6µM*	-3.0%	27.8%
CCOC(=O)c1c(NC(=S)Nc2ccc(Cl)cc2)sc(C)c1C	3.98µM*	-3.5%	-0.7%
COc1ccc(-c2nc3cnc(N4CCN(C)CC4)nc3n(Cc3ccc(F)cc3)c2=O)cc1	4.6%	-1.4%	x
C[C@H](Br)CN(C[C@H](C)Br)c1ccc2c(c1)Cc1ccccc1-2	4.6%	-4.1%	-12.9%
O=C(CCC(=O)OCC(=O)c1ccc(-c2ccccc2)cc1)Nc1cccc(Cl)c1	25.1µM*	2.4%	1.7%
O=C(Cc1ccccc1)N(Cc1cccnc1)c1nc2c(F)cc(F)cc2s1	u	-5.9%	x
COC(=O)c1ccccc1NC(=O)c1ccc(COc2ccccc2)o1	-16.9%	-12.3%	-13.8%
N#CCCn1c(=O)c(-c2cccc(C#N)c2)nc2cnc(N3CCOCC3)nc21	6.8%	-2.7%	x
COc1ccccc1[C@@H]1C(c2cccc(Cl)c2)=NN(c2ccccc2)[C@H]1C(=O)N1CCOC1=O	25.1µM*	0.7%	15.1%
CCOC(=O)N1CCN(C(=O)c2ccc3c(=O)n(CCC4=CCCCC4)c(=S)[nH]c3c2)CC1	u	-6.7%	1.2%
COc1ccc(CCC(=O)NC2CC(=O)N(c3ccc(C)c(C)c3)C2)cc1 (stereo not given)	7.6%	1.6%	x
Cc1ccc(C2C(C#N)=C(N)Oc3n[nH]c(-c4cccs4)c32)cc1 (stereo not given)	31.6µM*	-1.9%	14.5%
Cc1ccc2nc(Cl)c3cc(C(=O)NC4CCC(C)CC4)sc3c2c1 (stereo not given)	1.0%	-2.6%	x
CCOc1ccccc1CNC(=O)c1sc2ncccc2c1-n1cccc1	2.9%	-3.2%	x
CCOc1ccccc1OCCCC(=O)OCC(=O)Nc1cccc(Cl)c1	1.0%	-6.4%	-27.6%
CS(=O)(=O)Nc1cccc(-c2nccc(-n3ccnc3)n2)c1	3.0%	5.5%	x
Cn1c2ccccc2c2cnn(CC(=O)Nc3ccccc3C(F)(F)F)c(=O)c21	3.0%	-2.6%	x
Cc1oc2c(cc(NS(=O)(=O)c3ccc(C(C)C)cc3)c3ccccc32)c1C(=O)O	19.0%	u	22.0%
CCn1c(-c2cc(Br)cc(OC)c2O)nc2cc(S(=O)(=O)N(C)C)ccc21	20µM*	-5.3%	-8.3%
COc1ccc(S(=O)(=O)N(CCO)c2ccccc2CN(C)CC=Cc2ccc(Cl)cc2)cc1	u	-0.8%	x
C(#Cc1ccccc1)C[N+]1(CC#Cc2ccccc2)CCCC1	-13.2%	-3.0%	-9.3%
Cc1ccc2cc(CN(CCN3CCOCC3)Cc3nnnn3Cc3ccco3)c(=O)[nH]c2c1C	7.7%	-4.8%	0.0%
Cc1cccc(NC(=O)Cn2c(=O)n(Cc3ccccc3)c(=O)c3oc4ccccc4c32)c1C	-7.1%	1.3%	x
Cc1ccccc1NC(=O)c1cc(C(=O)c2cc(Cl)ccc2O)cn(-c2ccccc2C)c1=O	7.94µM*	-3.7%	16.5%
SMILES	Cruzain inh noDet	Cruzain Triton	NS1 function inh
Cc1ccc(S(=O)(=O)NCCc2sc3nc(-c4ccccc4)nn3c2C)cc1C	10.4%	-6.1%	x
CC[C@@H]1C(c2ccc(F)cc2)=NN(c2ccc(Br)cc2)[C@H]1C(=O)N1CCOC1=O	u	-5.8%	x
COc1ccc(C(=O)CCC(=O)Nc2ccccc2C)cc1	-7.3%	0.2%	x
COc1ccc(C2c3cccn3CCN2S(=O)(=O)c2ccc([N+](=O)[O-])cc2)cc1 (stereo not given)	25.1µM*	-3.2%	x
COC(=O)c1c(NC(=O)CSc2nc3ccccc3c(=O)n2-c2ccccc2)sc(C)c1C	12.6µM*	-3.0%	8.9%
Cc1cc(NC(=O)CSc2nc3ccccc3c(=O)n2-c2ccccc2)no1	-10.6%	11.3%	-3.1%
COc1cc(C)ccc1OCCn1c(-c2ccc(Cl)cc2)nc2ccccc2c1=O	4.2%	-0.1%	x
O=C(c1cc(C(=O)NCc2ccccc2)c(=O)n(Cc2ccccc2)c1)c1cc(Cl)ccc1O	u	-4.4%	6.3%
COc1ccccc1Nc1nc(-c2ccccc2)c(CC(=O)O)s1	25.1µM*	-13.1%	x
O=C(Nc1ccc(F)cc1)c1ccc(-n2cnc3cccnc32)cc1	-3.2%	-5.0%	x
CSc1ccc(/C=C(/NC(=O)c2ccc(C)cc2)C(=O)Nc2cccc(C)c2)cc1	6.31µM*	-5.8%	-0.3%
Cc1ccc(COC(=O)c2ccc(-c3nnn(Cc4ccc(C)cc4)n3)cc2)cc1	-7.5%	1.1%	x
C=CC#CC[N+]1(CC#Cc2ccccc2)CCOCC1	-7.9%	25.1µM*	0.2%
O=C(O)Cc1sc(Nc2cccc3ccccc23)nc1-c1ccc(F)cc1	x	x	2.1%
Cn1c(=O)c(-c2cc(F)cc(F)c2)nc2cnc(Oc3ccccc3)nc21	0.4%	-9.3%	x
O=[N+]([O-])c1ccc(S(=O)(=O)N2CCn3cccc3C2c2ccccc2F)cc1 (stereo not given)	u	-8.0%	x
COc1cccc(/C(O)=C/c2nc3ccc(C(=O)NCCc4ccc(Cl)cc4)cc3[nH]c2=O)c1	25.1µM*	-7.1%	17.6%
COc1ccccc1NCc1cccn1-c1nnc(N2CCOCC2)s1	5.1%	-0.9%	x
OC(CN1CCNCC1)Cn1c2ccc(Br)cc2c2cc(Br)ccc21 (stereo not given)	-2.0%	-8.6%	x
O=C(Cn1cc(SCc2c(F)cccc2Cl)c2ccccc21)N1CCCCCC1	-23.7%	-7.4%	x
Cc1cc(S(=O)(=O)NCc2ccccc2)ccc1OCC(=O)Nc1cccc([N+](=O)[O-])c1	25.1µM*	-5.2%	9.3%
CCCNC(=O)C1=CC(c2ccc3c(c2)OCO3)=NS(=O)(=O)N1C	-24.7%	-9.0%	x
N#CC1=C(N)Oc2n[nH]c(-c3cccs3)c2C1c1ccoc1 (stereo not given)	-6.9%	-3.8%	6.1%
O=C(O)C(S)[C@@H](S)C(=O)O (stereo not given in full)	-10.6%	-15.2%	x
CN(C)C(=O)Nc1cccc(C(F)(F)F)c1	2.1%	-7.5%	x
SMILES	Cruzain inh noDet	Cruzain Triton	NS1 function inh
CO[C@@H]1c2cc(F)ccc2/C(=C\CCOC(=O)C/C=C/c2ccccc2)[C@H]1C	6.0%	0.5%	x
COc1ccccc1[C@@H]1C(c2cccc(C)c2)=NN(c2ccc(Br)cc2)[C@H]1C(=O)N1CCOC1=O	10µM*	-3.2%	x
O=C(NCCCCc1ccccc1)C12CN(Cc3ccccc3)CC1C(c1cccc([N+](=O)[O-])c1)=NO2 (stereo not given)	7.1%	4.2%	u
CCCCOc1ccc(N2C(=O)CC(N(O)c3ccccc3)C2=O)cc1 (stereo not given)	20µM*	2.3%	3.8%
COC(=O)c1ccccc1NC(=O)c1ccc(COc2cccc3ccccc23)o1	15.8µM*	-1.4%	5.5%
CCOc1ccc(C2=C(C=Nc3c(C)n(C)n(-c4ccccc4)c3=O)C(c3ccc(F)cc3)c3ccccc3O2)cc1 (stereo not given)	3.16µM*	4.4%	-2.6%
Cc1cc(S(=O)(=O)NCc2ccccc2)ccc1OCC(=O)NCc1ccccn1	x	x	-0.5%
Cc1ccccc1-n1c(SCC(=O)Nc2ccc(Cl)cc2Cl)nc(O)cc1=O	1.0%	-29.4%	x
COc1ccccc1/C=C/C(=O)NC(=S)Nc1ccc(S(=O)(=O)N(C)c2ccccc2)cc1	3.98µM*	2.3%	19.9%

Bioassay records deposited in PubChem BioAssay by National Center for Advancing Translational Sciences (NCATS).
